Reference: PubChem BioAssay AID651702 (NMMLSC, 2012)
Several values for one entry are separate records, joined by “and”; a condition that tells them apart may be missing. Equal entries are not always repeated. Out of some 360,000 compounds screened, about 2,400 (0.67%) were called active. The sample holds actives, similar compounds and a random draw of the others, so the mix is not that of the screen.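 How the source made its calls: active means inhibition above about 55% (limit read from the data); inconclusive means no clear call, values can overlap the other calls; inactive means the rest.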

Assay: LAMP-1 surface exposure blockers, TALL-104 cells – cell-based, flow cytometry, MLPCN library, primary screen (AID 651702)
Details: TALL-104 LAMP-1 surface exposure, at 10 µM, hits give high values, cells stimulated with thapsigargin and PMA

| SMILES | inhibition |
| --- | --- |
| COc1ccc(-c2cc(=O)oc3cc(OC(C)C(=O)NCC4CCC(C(=O)O)CC4)ccc23)cc1 (stereo not given) | 19.5% (inactive) |
| Brc1ccccc1C1Nc2cccc3cccc(c23)N1 | 72.2% (active) |
| CCCCCn1nnnc1C1c2ccccc2C(=O)N1Cc1ccco1 (stereo not given) | -4% (inactive) |
| OC(CN=c1sc2ccccc2n1CC(O)COc1ccccc1)COc1ccccc1 (stereo not given) | 91.1% (active) |
| CC(C)(C)NC(=O)CN(Cc1cccs1)C(=O)CNS(=O)(=O)c1ccccc1 | -2.2% (inactive) |
| Cc1ccc(C(C)C)c(OCc2nnc(SCC(=O)Nc3nccs3)n2C)c1 | 1.2% (inactive) |
| CCOc1ccc(S(=O)(=O)N2CCN=C2Cc2ccccc2)cc1C | 1.2% (inactive) |
| O=C(NCCc1c[nH]c2ccccc12)C1CCN(Cc2ccc(Br)cc2)CC1 | 77% (active) |
| Cc1c(C(C)(C)O)[nH]c2ccc(C#N)cc12 | 2.3% (inactive) |
| COc1ccccc1CNc1nc(Nc2ccccc2Cl)c2sccc2n1 | 2% (inactive) |
| CC(=O)c1cccc(-c2cnc3c(NC=O)cc(-c4ccccc4Oc4ccccc4)cn23)c1 | 13.9% (inactive) |
| CCOc1ccc(N2C(=O)/C(=C/c3ccc(C)o3)N(C)C2=S)cc1 | 76.4% (active) |
| CCOc1ccc(OCCSc2nc3ccccc3n2CC(=O)O)cc1 | -4.7% (inactive) |
| CC1=NCCN1S(=O)(=O)c1ccc(Br)c(C)c1 | -1.3% (inactive) |
| O=C(Cc1ccc(-n2c(=O)[nH]c3ccccc3c2=O)cc1)N1CCN(c2cccc(Cl)c2)CC1 | -0.7% (inactive) |
| Cc1cccc(C(=O)NNC(=O)CSc2nnc(C(C)C)n2C)c1 | -2.9% (inactive) |
| COCCNc1nc(Nc2ccccc2Cl)c2sc(-c3ccccc3)cc2n1 | 47.2% (inactive) |
| Cc1nn(CC(=O)NCCc2ccccc2)c(=O)c2cc3occc3n12 | -1.6% (inactive) |
| CCOC(=O)C1CCN(C(=O)CN2C(=O)c3cccnc3Oc3ccc(C)cc32)CC1 | -4.5% (inactive) |
| CCOC(=O)Cc1csc(NC(=O)CSc2nnc(-c3cccnc3)n2Cc2ccco2)n1 | 1% (inactive) |
| Brc1ccccc1C1N=C(c2ccccc2)NO1 (stereo not given) | -3.5% (inactive) |
| COc1ccc(CC(N)c2csc(NC(=O)NC(c3ccccc3)c3ccccc3)n2)cc1 (stereo not given) | 11.2% (inactive) |
| COc1cccc(CN(C)CC(O)COC(c2ccccc2)c2ccccc2C)c1 (stereo not given) | 60.5% (active) |

| SMILES | inhibition |
| --- | --- |
| CCCCCn1c(=O)[nH]c2cc(C(=O)NCCCN3CCCCC3C)ccc2c1=O (stereo not given) | -0.7% (inactive) |
| CC[C@@H]1CCCCc2ccccc2[C@@H](C(=O)C[C@H](O)CC(C)=O)OC1=O | -4.4% (inactive) |
| COC(=O)[C@@H](Cc1ccccc1)NC(=O)NCCc1ccccc1 | 2.5% (inactive) |
| COc1ccc(S(=O)(=O)N2CCN(CC(=O)N3c4ccccc4CC3C)CC2)cc1OC (stereo not given) | 6.4% (inactive) |
| Cc1cccc(-c2nc3ccc(C(=O)NCCN4CCN(C)CC4)cc3nc2-c2cccc(C)c2)c1 | 57.4% (active) |
| O=C(CN1C(=O)/C(=C\c2ccc(C(F)(F)F)cc2)Sc2ccccc21)NCc1ccco1 | -0.7% (inactive) |
| COc1c(C)cc(C(=O)C2CCCN(S(=O)(=O)c3c(C)noc3C)C2)cc1C (stereo not given) | -1.1% (inactive) |
| CSCC(NS(=O)(=O)c1ccc(C)cc1)C(=O)O (stereo not given) | 1.8% (inactive) |
| COc1ccc(C2=NS(=O)(=O)N(C)C(C(=O)N(C)Cc3ccccc3)=C2)cc1 | -1.2% (inactive) |
| CCOC(=O)C1(CCOc2ccccc2)CCN(Cc2ccc(C#CCCO)cc2)CC1 | 55.8% (active) |
| O=C(NCc1cccs1)c1ccc(Br)o1 | -0.6% (inactive) |
| COc1ccc2[nH]c(=O)c(C3c4cc(OC)c(OC)cc4CCN3C(=O)c3ccco3)cc2c1 (stereo not given) | -2.2% (inactive) |
| CN1CCN(CCCCOc2cccc3ccccc23)CC1 | 24.7% (inactive) |
| Cc1ccc2nc(COc3ccc(N(C)S(=O)(=O)c4ccccc4)cc3)cc(=O)n2c1 | 2% (inactive) |
| CC(C)(C)n1nc2c(c1NC(=O)c1cc3ccccc3o1)CSC2 | 0% (inactive) |
| COC(=O)[C@@]12CCCN1[C@H](c1ccc(-c3ccc(F)cc3)c(OC)c1)[C@H]1C(=O)N(C)C(=O)[C@H]12 | -14% (inactive) |
| COc1ccc(-c2[nH]ncc2CN(C)Cc2c(C)n[nH]c2C)c(OC)c1 | -1.2% (inactive) |
| COc1cc(C(=O)Nc2cc(C(F)(F)F)ccc2N2CCOCC2)ccc1O | -2.1% (inactive) |
| COc1cc(OC)c2c(-c3cccc(-c4cccc(N)c4)c3)cc(=O)oc2c1 | 4.4% (inactive) |
| Cc1nc2c(C(=O)NCc3ccc4c(c3)OCO4)c[nH]n2c(=O)c1Cc1ccccc1F | -2.7% (inactive) |
| COc1cccc(COc2ccc(N(C)S(=O)(=O)c3ccccc3)cc2)c1 | 72% (active) |
| CCOC(=O)C1(C)CCCN(C(=O)c2cccc(Cl)c2)C1 (stereo not given) | 1.7% (inactive) |
| CCC(=O)Nc1c(C)n[nH]c1C | -0.1% (inactive) |

| SMILES | inhibition |
| --- | --- |
| CC(=O)N1CCc2cc(S(=O)(=O)Nc3ccccc3N3CCN(C)CC3)ccc21 | 3.6% (inactive) |
| COc1ccc(C(O)C(O)(C(=O)OC(C)C)c2ccc(C)cc2)cc1 (stereo not given) | -2.2% (inactive) |
| Cc1ccc2[nH]c(=O)c(-c3nc4c(C)cccn4c3NCc3ccco3)cc2c1 | 19.3% (inactive) |
| COc1cc(Br)c(-c2sc(Nc3ccccc3)n[n+]2-c2ccccc2)cc1OC | -3.6% (inactive) |
| COc1ccc2sc(-c3ccc(N(C)C)cc3)c(-c3ccc4cc[nH]c4c3)c2c1 | 72% (active) |
| COc1ccccc1-c1nc(C(F)(F)F)c(OC)o1 | 1.1% (inactive) |
| Cc1cccc(N2CCC(NCc3c(C(=O)N4CCCCC4)nc4c(C)cccn34)CC2)c1 | 60.5% (active) |
| O=C(Nc1ccc(Br)cc1)c1cccc(NC(=O)C2C3CC4OC(=O)C2C4C3)c1 (stereo not given) | 11% (inactive) |
| Cc1c(C)c2ccc(OCC(=O)N3CCN(c4cccc(Cl)c4)CC3)cc2oc1=O | -2.4% (inactive) |
| O=S(=O)(c1ccccc1)N(Cc1cccc(F)c1)c1ccccc1 | 65.4% (active) |
| Cc1ccc(-c2nnn(CC(=O)N(Cc3ccco3)C(C(=O)NC(C)(C)C)c3ccncc3)n2)o1 (stereo not given) | 3.8% (inactive) |
| O=C(Nc1ccccc1)c1ccccc1Br | -1.5% (inactive) |
| CCCC(C(=O)n1nc(C)cc1C)C(NS(=O)(=O)c1ccc(C)cc1)c1ccccc1 (stereo not given) | 66% (active) |
| COc1ccc(-c2c(-c3ccc(OC)cc3O)nc(C)nc2C(F)(F)F)cc1 | 27.6% (inactive) |
| COc1cccc(NC(=O)C2C(c3ccccc3)C2(Cl)Cl)c1 (stereo not given) | 83.9% (active) |
| CC(=O)C[C@@H]1OC[C@H](C)N1S(=O)(=O)c1ccc(C)cc1 | -6.7% (inactive) |
| CNc1nc2c(C)cccn2c(=O)c1C=Nc1ccc(OC)cc1 | -1.8% (inactive) |
| CCc1ccccc1N(CC(=O)NCCSCc1ccco1)S(C)(=O)=O | -0.4% (inactive) |
| Cc1ccc(Nc2cc(=O)n(C3CCCCC3)c(=O)[nH]2)cc1C | -1.1% (inactive) |
| COc1ccc(CCNCc2c(-c3ccccc3)n(C)c3ccccc23)cc1 | 90.8% (active) |
| C=CCn1c(SCc2csc(C)n2)nc2scc(-c3ccc(C)o3)c2c1=O | 62.3% (active) |
| O=C(Nc1ccccc1)c1cccnc1Nc1ccccc1 | 99.9% (active) |
| CCO/C=C1\C(=O)N(c2ccc(OCC)cc2)C(=O)c2ccccc21 | -2.4% (inactive) |

| SMILES | inhibition |
| --- | --- |
| CCOC(=O)C1=C(CN2CCc3ccccc32)NC(=O)NC1c1ccc(Cl)cc1 (stereo not given) | -0.5% (inactive) |
| Cc1nc2nc(SCC(=O)c3ccccc3)[nH]c2cc1Br | -2.1% (inactive) |
| COc1cccc(CNc2ncc(-c3ccccc3)n2C)c1 | 1% (inactive) |
| COc1ccc(C2CC(c3cccs3)=NN2C(=O)CSc2nnc(N)s2)cc1OC (stereo not given) | -3.2% (inactive) |
| CCOC(=O)N1CCC(Nc2c(NCCN3CCN(c4cccc(Cl)c4)CC3)c(=O)c2=O)CC1 | 1.5% (inactive) |
| CCCc1nc(SCC(=O)N2CCCC2)c2c(=O)n(C)c(=O)n(C)c2n1 | 45.2% (inactive) |
| NS(=O)(=O)c1ccc(CCNC(=O)CCCn2c(SCC(=O)N3CCCC3)nc3ccsc3c2=O)cc1 | -2.5% (inactive) |
| CN(C)CCNC(=O)c1ccc(-c2cn3c(-c4ccc(Oc5ccccc5)cc4)cnc3cn2)cc1 | 57.2% (active) |
| OC(CNCC1CCCO1)Cn1c2ccc(Br)cc2c2cc(Br)ccc21 (stereo not given) | 41.3% (inactive) |
| O=C(Nc1ccc(C(=O)O)cc1)/C(=C\c1ccccc1)NC(=O)c1ccc(Br)cc1 | 9.3% (inactive) |
| C=CCC[C@@H](CCCCC)OC(=O)/C=C/[C@@H](O)[C@H](O)C[C@H](O)CC=C | -9.1% (inactive) |
| COCc1c(C(=O)N/N=C/C2CC=CCC2)nnn1-c1nonc1N (stereo not given) | 1.4% (inactive) |
| O=C(Cn1c[n+](CC(=O)c2ccc([N+](=O)[O-])cc2)cn1)c1ccc([N+](=O)[O-])cc1 | 0.3% (inactive) and 0% (inactive) |
| CCc1ccc(NC(=O)CS(=O)CC(=O)NCCCc2ccccc2)cc1 (stereo not given) | -1.4% (inactive) |
| COc1ccc(-c2oc3ncn(Cc4ccco4)c(=N)c3c2-c2ccc(OC)cc2)cc1 | 24.9% (inactive) |
| C=CCn1c(SCC(=O)Nc2ccc(NC(C)=O)cc2)nc2sc(C)c(C)c2c1=O | -3.1% (inactive) |
| Cc1cccn2c(CNCC(C)Oc3cccnc3)c(C(=O)N3CCOCC3)nc12 (stereo not given) | -5% (inactive) |
| CCOC(=O)C1C(C)C(C(C)(C)C)N(S(=O)(=O)c2ccc(C)cc2)C1c1ccccc1 (stereo not given) | -9.6% (inactive) |
| CC(Nc1nc(C(F)(F)F)nc2ccccc12)c1cccs1 (stereo not given) | -9.6% (inactive) |
| O=C(Cc1ccc(NC(=O)C2CCCN(C(=O)CCc3ccccc3)C2)cc1)Nc1ccc(C(=O)N2CCOCC2)cc1 (stereo not given) | -2% (inactive) |
| CCOC(=O)[C@]12CCCC=C1N(CCC1=CCCCC1)C(=O)[C@H](CC(=O)NCCCCc1ccccc1)C2 | 11.5% (inactive) |
